Measured values: PubChem BioAssay AID720697 (Broad Institute, 2013)
Results with a measured potency or affinity are listed apart. Results filed as inconclusive are left out. Active and inactive are the calls of the source.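 The calls were made as follows: active = signal loss with fitted half-maximal concentration at or below twice the top valid tested dose in every test run; inconclusive = runs disagree, flat 30 to 70% signal loss, or poor fit; inactive = all runs flat, opposite direction, or potency beyond limit.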

test: general mammalian cell viability loss – inhibitor set, cherry-pick, set 2, cytotoxicity control for miR-122 modulator project, dose response (AID 720697); conditions: HEK293T viability, CellTiter-Glo luminescence, 48 h; series mostly up to 26 µM

Compound	outcome
O=C(NC[C@H]1N[C@H](CO)[C@@H]1c1ccc(-c2ccccc2F)cc1)c1ccccc1	inactive
CCNC(=O)C[C@@H]1CC[C@H]2[C@@H](COc3ccc(NC(=O)Nc4ccc(F)cc4)cc3C(=O)N2C)O1	inactive
COc1cccc(C(=O)Nc2ccc3c(c2)C(=O)N(C)[C@H]2CC[C@H](CC(=O)NCc4ccc(F)cc4)O[C@H]2CO3)c1	inactive
CCC(=O)N(C)C[C@@H]1[C@@H](c2ccccc2)[C@H](CO)N1Cc1cccnc1	inactive
CNC(=O)C[C@@H]1CC[C@@H]2[C@@H](COc3ccc(NC(=O)c4ccccc4F)cc3C(=O)N2C)O1	inactive
CC(=O)N(C[C@H]1N[C@H](CO)[C@@H]1c1ccc(-c2ccccc2)cc1)C(C)C	inactive
